# IL1B secr inh – inflammasome signaling inhibition, IL-1 beta readout. THP-1 LPS/ATP IL-1B secretion, AlphaLISA, 16 h; stronger effect = lower value. AID 743279. activity change, % at 57.5 µM. 360,000 compounds, 4.7% hits; in the data active = activity change below about -50%; inconclusive = mostly about -30% to -49%
#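 THP-1 cells pretreated 1 hr with compounds (up to 57.5 uM final), then stimulated with LPS (250 ng/mL final) plus ATP (1.25 mM final); secreted IL-1B measured by AlphaLISA after 16 hr, decreased signal indicating inhibition.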
# D3 antag – blocks the human D3 dopamine receptor; P35462; D3R cells, DiscoveRx beta-arrestin luminescence, antagonist mode; stronger effect = lower value; max response, negative = inhibition, %; 360,000 compounds, 2.5% hits; in the data active = max response below about -50%; inconclusive = no clear call, values can overlap the other calls
#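 Cells expressing the human receptor were seeded at 1500 cells/well, incubated overnight at 37 degrees C in 5% CO2, then exposed to library compounds with dopamine controls for 90 minutes at 37 degrees C before luminescent detection.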
# TDP1 cell noCPT – qHTS for Inhibitors of human tyrosyl-DNA phosphodiesterase 1 (TDP1): qHTS in cells in absence of CPT; AID 686978, 2013; 420,000 compounds, 15% hits; Potency, µM (series often up to 46.2 µM), actives largely listed as inhibitors; DT40 Tdp1-/- hTDP1 cells, no CPT, ATP luminescence, 48 h; note: nearly all actives have a fitted effect of over 55% in size
#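 Chicken DT40 Tdp1-/- cells stably complemented with human TDP1 were seeded at 400 cells/well with DMSO in place of 20 nM camptothecin. After compound pinning, cells grew at least 48 hr at 37 °C; viability read by CellTiter-Glo luminescence.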
# DT40 TDP1 CPT – DT40-hTDP1 cell growth loss with CPT; Potency, µM (highest dose often 46.2 µM), hits mostly inhibitors; chicken DT40 Tdp1-/-;hTDP1 cells + 20 nM CPT, ATP luminescence, 48 h; AID 686979; 420,000 compounds, 12% hits; note: nearly all actives have a fitted effect of over 55% in size
#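 Chicken DT40 Tdp1-/- cells complemented with human TDP1, 400 cells/well, exposed to compounds plus 20 nM camptothecin for at least 48 h at 37 C; viability read as ATP content by CellTiter-Glo luminescence.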
# ClpP mod – qHTS Assay for Activators of ClpP; ATP-dependent Clp protease proteolytic subunit (Bacillus subtilis (strain 168)), P80244; purified B. subtilis ClpP, FRET peptide cleavage, 20 min; Potency, µM (titrated, usually from 57.5 µM); 340,000 compounds, 1.9% hits; AID 651965, 2013; active = well fitted falling curve with a large enough effect; inconclusive = small, poorly fitted or top-dose-only effect; inactive = no such curve, though single readings can be large or run the other way; note: the source files actives as falling curves though it sought activators and does not explain the sign; nearly all actives have a fitted effect of over 65% in size
# Target sequence (P80244 whole entry, looked up): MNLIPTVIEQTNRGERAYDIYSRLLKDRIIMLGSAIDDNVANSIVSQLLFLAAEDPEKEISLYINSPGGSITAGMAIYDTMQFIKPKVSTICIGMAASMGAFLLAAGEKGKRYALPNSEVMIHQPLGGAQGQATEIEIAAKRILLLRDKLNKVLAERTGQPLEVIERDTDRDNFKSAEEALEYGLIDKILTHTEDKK
#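 Purified B. subtilis ClpP, 10 microg/mL final in Tris/HCl pH8 with KCl, BSA, glycerol and Tween-20, cleaved an Abz/nitrotyrosine-quenched decapeptide. Fluorescence (ex 320, em 430) was read at 0 and 20 min at room temperature. Delta was normalized to 5.8 microM ADEP and DMSO/no-enzyme controls.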
# DRD3 agonist – agonists of human D3 dopamine receptor; 410,000 compounds, 0.58% hits; max activation, %; AID 652048; D3R DiscoveRx beta-arrestin cells, luminescence, 90 min; in the data active = max activation above about 30%
#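 Agonist-mode cell screen: cells plated at 1500/well and incubated overnight at 37 °C, then exposed to library compounds for 90 min at 37 °C. Detection reagent was added for 30–60 min at room temperature, and luminescence was read.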
# A number is an active result; i = inactive; ? = inconclusive; nt = no result shown; ! = repeats disagree; [ ] = another dose, or the depositor's remark. Compounds with a hit are over-represented: about 21% of the library has one in this group of screens. Unless noted, calls come from the whole dose curve; as a rule, active = well fitted inhibition curve with a large enough effect; inconclusive = small, poorly fitted or top-dose-only effect; inactive = flat fitted curve, though single readings scatter.
SMILES,IL1B secr inh,D3 antag,TDP1 cell noCPT,DT40 TDP1 CPT,ClpP mod,DRD3 agonist
N#Cc1ccc(NC(=O)c2nc(-c3ccccc3)n(-c3ccccc3)n2)cc1,i,i,?,?,i,i
O=C(C1CCC1)N1CCN(S(=O)(=O)c2ccc(Br)cc2Cl)CC1,i,i,?,?,i,i
COc1ccc(C(=O)Nc2ccncc2)cc1[N+](=O)[O-],-79,i,i,i,i,i
O=C(/C(=C/c1ccccc1)n1cncn1)c1ccc(Cl)cc1Cl,-100,i,?,i,i,i
Cc1noc(C)c1COC(=O)c1cc(=O)[nH]c2ccccc12,i,i,i,i,i,i
Clc1ccccc1-c1nnc2sc(-c3ccco3)nn12,i,i,i,i,i,i
COc1ccc(C(=O)C[C@@H]2OC3CCCCC3N2S(=O)(=O)c2ccc(C)cc2)cc1OC (some centres not stated),i,i,16.4µM,16.4µM,i,i
O=C(N/N=C/C(Br)=C\c1ccccc1)c1cccs1,nt,i,13µM,15µM,nt,i
O=C(Cn1cncn1)N1CCOc2ccc(CN3CCN(c4ccccc4)CC3)cc2C1,nt,nt,i,i[9.04 µM],nt,nt
COc1ccc(-n2nnc(-c3nc(-c4ccc5c(c4)OCO5)no3)c2C)cc1Cl,nt,nt,i,i,i,i
Cc1ccc(C(=O)NCC(=O)NCC(=O)OCC(=O)c2ccc(Br)cc2)cc1,i,i,?,i,i,i
COc1cc(OC)c(NC(=O)c2cc(C(C)=O)n3ccccc23)cc1Cl,nt,nt,?,7.3µM,i,i
CC(=O)Nc1ccccc1-c1nc(CNC(=O)c2cc(C)ccc2C)c(C)o1,nt,nt,i,i[9.04 µM],nt,nt
O=C(c1cccs1)N1C[C@@H](n2cc(-c3ccc(F)cc3)nn2)[C@H](O)C[C@@H]1c1ccccc1,i,i,20.6µM,14.6µM,i,i
COc1ccc(Cl)cc1S(=O)(=O)N1CCC(C(=O)NCc2ccccn2)CC1,i,i,?,i,nt,i
CCOc1ccc(N(CC(=O)NCc2cccnc2)S(=O)(=O)c2ccc(F)cc2)cc1,i,i,i,i,i,i
O=C1C(=Cc2ccc(Cl)cc2)CCc2ccccc21,i,i,?,20.6µM,i,i
C[C@@H]1COC(=O)[C@H](Cc2ccc(F)cc2)CC/C=C/C[C@@H](CC(=O)N[C@@H](CO)Cc2ccccc2)C(=O)N1,i,?,25.9µM,?,i,i
O=C(CSc1nc2c(oc3ccccc32)c(=O)n1Cc1ccco1)Nc1ccccc1,nt,nt,i,i,i,i
CCCCCc1ccc(C(=O)CCCC)c(=S)[nH]1,i,i,?,i,nt,30
O=C(CNC(=O)c1ccc(F)cc1)OCc1cc(=O)n2ccsc2n1,nt,nt,i,i,i,i

# Compound activity as filed in PubChem.
